In PubChem BioAssay (NCI) one finds growth data, which are given here for ten molecules.

The panel holds about 83,000 compounds, 20% with a hit somewhere; the sample as a whole holds those more often.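 Cell lines were cultured in 96-well plates, exposed to a single compound concentration, and assessed for percent growth 48 hours later.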 A number with no mark means an inactive call. Active and inactive are the calls of the source. Rule for the calls: active = growth percent below 10; inactive = the rest.

What all share (test): NCI-60 one-dose screen, 48 h (100 = growth as untreated, 0 = no growth, -100 = all killed)
One test relates to SR leukemia. Conditions: 10 µM unless noted.
A further test deals with RPMI-8226 leukemia. The following applies: 10 µM.
A further test has as its system OVCAR-8 ovarian. Conditions: 10 µM unless noted.
A further test deals with OVCAR-5 ovarian. The following applies: 10 µM unless noted.
In a further test the test system is OVCAR-4 ovarian. The following applies: 10 µM unless noted.
The test system of a further test is SK-OV-3 ovarian. The following applies: 10 µM.
For a further test, the system named is OVCAR-3 ovarian. Conditions: 10 µM unless noted.
In another test the test system is T-47D breast. Conditions: 10 µM.
A further test deals with BT-549 breast. Conditions: 10 µM unless noted.
Another test has as its system MDA-MB-435 melanoma. The following applies: 10 µM unless noted.
Another test relates to SW-620 colon. The following applies: 10 µM unless noted.
The next test has as its system MCF7 breast. The following applies: 10 µM unless noted.
A further test concerns HCT-116 colon. The following applies: 10 µM unless noted.
A further test has as its system HCC-2998 colon. The following applies: 10 µM unless noted.
For the next test, the system named is KM12 colon. The following applies: 10 µM unless noted.
For a further test, the system named is IGROV1 ovarian. Conditions: 10 µM unless noted.
Another test concerns NCI/ADR-RES ovarian. Conditions: 10 µM unless noted.
For another test, the system named is HS 578T breast. Conditions: 10 µM unless noted.

For `Clc1ccc2c(N3CCN(c4ccnc(NC5CCCCC5)n4)CC3)ccnc2c1`, the growth in the test with SR leukemia was -36% (active); with RPMI-8226 leukemia, 2.01% (active); with OVCAR-8 ovarian, 56.6%; with OVCAR-5 ovarian, 80.8%; with OVCAR-4 ovarian, 42.3%; in the test on SK-OV-3 ovarian it was 62.7%. For the same molecule, the growth in the test on OVCAR-3 ovarian was 53.4%; with T-47D breast, 26.1%; in the test with BT-549 breast it was 71.1%; with MDA-MB-435 melanoma, 42.7%; with SW-620 colon it was 33.7%; in the test on MCF7 breast, 26.5%. Also, the growth with HCT-116 colon is 4.29% (active); with HCC-2998 colon, 29.2%; in the test on KM12 colon, 35.5%.
For the molecule `CCN(CC)CCCNc1ccc(C)c2sc3ccccc3c(=O)c12`, the growth with SR leukemia is -11.8% (active); with RPMI-8226 leukemia it was 15.4%; with OVCAR-8 ovarian, 43.2%; in the test on OVCAR-5 ovarian, 56.4%; with OVCAR-4 ovarian, 64.8%; with SK-OV-3 ovarian, 56.2%. The growth in the test on IGROV1 ovarian was 51.9%; with OVCAR-3 ovarian, 68.5%; with NCI/ADR-RES ovarian, 58.4%; in the test with BT-549 breast, 76.5%; in the test with MDA-MB-435 melanoma, -85.7% (active); with MCF7 breast, -67.1% (active). Further, the results for the growth in the test with HCT-116 colon and with HCC-2998 colon were 17.5% and -49.2% (active), respectively.
As for `Cc1ccccc1-c1cc(-c2ccc(Br)s2)[nH]c(=O)c1C#N`, the growth with SR leukemia is 100%; in the test on RPMI-8226 leukemia, 102%; with OVCAR-8 ovarian, 105%; in the test on OVCAR-5 ovarian it was 104%; in the test on OVCAR-4 ovarian, 108%; in the test with IGROV1 ovarian, 96.5%. Moreover, the growth with OVCAR-3 ovarian is 113%; with HS 578T breast, 96%; with NCI/ADR-RES ovarian it was 98.5%; in the test with BT-549 breast, 105%; in the test with MDA-MB-435 melanoma, 103%; in the test with SW-620 colon, 108%. The growth with MCF7 breast was 92.3%; in the test on HCT-116 colon, 93.3%; in the test with HCC-2998 colon, 104%; in the test on KM12 colon, 105%.
For the molecule `ONc1nc(NO)c2[nH]cnc2n1`, the growth in the test on SR leukemia is 21.3%; in the test on RPMI-8226 leukemia, 45.1%; in the test with OVCAR-8 ovarian, 58.3%; in the test on OVCAR-5 ovarian, 89.5%; in the test with OVCAR-4 ovarian, 84.7%; in the test with SK-OV-3 ovarian it was 97.1%. Also, the growth with IGROV1 ovarian was 86.9%; in the test with OVCAR-3 ovarian, 87.8%; with T-47D breast, 53.5%; with BT-549 breast, 77.4%; with MDA-MB-435 melanoma it was 75.7%; with SW-620 colon, 55%. The growth was 90.2% in the test on MCF7 breast, 46.8% in the test on HCT-116 colon, 121% in the test on HCC-2998 colon and 110% with KM12 colon.
With `COC(=O)c1cc(-c2ccc(C)cc2)n(C(=O)CSc2nc3sc(C(N)=O)c(C)c3c(=O)n2Cc2ccccc2)n1`, the growth with SR leukemia was 86.9%; with RPMI-8226 leukemia, 94.4%; in the test with OVCAR-8 ovarian, 104%; in the test on OVCAR-5 ovarian, 110%; in the test on OVCAR-4 ovarian it was 100%; with SK-OV-3 ovarian, 96.8%. The growth with OVCAR-3 ovarian was 106%; in the test on HS 578T breast, 107%; with T-47D breast it was 95.1%; in the test with BT-549 breast it was 96.1%; in the test with MDA-MB-435 melanoma it was 104%; in the test with SW-620 colon, 105%. Besides, the growth was 90.2% in the test with MCF7 breast, 92% in the test on HCT-116 colon, 108% with HCC-2998 colon and 100% with KM12 colon.
With `Brc1ccc(Br)nn1`, the growth in the test on SR leukemia is -25.8% (active); in the test on RPMI-8226 leukemia, -19.7% (active); in the test on OVCAR-8 ovarian it was -34.1% (active); with OVCAR-5 ovarian it was -58.6% (active); in the test on OVCAR-4 ovarian it was 26%; in the test on IGROV1 ovarian, -77.8% (active). Besides, the growth in the test with OVCAR-3 ovarian is -97.7% (active); in the test with HS 578T breast it was -0.414% (active); in the test with NCI/ADR-RES ovarian, -32.5% (active); with BT-549 breast it was -69.7% (active); with MDA-MB-435 melanoma it was -96.3% (active); with SW-620 colon, -100% (active). Also, the growth in the test on MCF7 breast was -72.4% (active); in the test on HCT-116 colon, -97.3% (active); in the test with HCC-2998 colon, -53.5% (active); with KM12 colon, -50.7% (active).
For the molecule `Cc1cc(O)cc2c1[C@H]1CC[C@]3(C)[C@@H](O)CC[C@H]3[C@@H]1C=C2`, the growth is 40.3% in the test on SR leukemia; 80.8% in the test with RPMI-8226 leukemia; 95.3% with OVCAR-8 ovarian; 114% in the test on OVCAR-5 ovarian; 110% in the test on OVCAR-4 ovarian; 115% in the test on SK-OV-3 ovarian. In addition, the growth in the test on IGROV1 ovarian was 74.4%; with OVCAR-3 ovarian, 108%; with NCI/ADR-RES ovarian, 53.2%; with BT-549 breast, 100%; in the test on MDA-MB-435 melanoma, 7.81% (active); in the test on SW-620 colon, 72%. Also, the growth in the test with MCF7 breast was 109%; in the test with HCT-116 colon, 86.6%; in the test with HCC-2998 colon it was 48.4%; in the test with KM12 colon, 102%.
Regarding `COc1cc(C(F)(F)F)ccc1-c1cc(-c2ccc(F)cc2)n[nH]1`, the growth in the test with SR leukemia is 107%; in the test with RPMI-8226 leukemia it was 67.5%; in the test with OVCAR-8 ovarian it was 84.7%; in the test on OVCAR-5 ovarian it was 88.7%; in the test on OVCAR-4 ovarian it was 71.2%; with SK-OV-3 ovarian, 104%. For the same molecule, the growth with IGROV1 ovarian is 80.6%; in the test on OVCAR-3 ovarian, 91.9%; in the test with BT-549 breast, 106%; in the test on MDA-MB-435 melanoma, 96%; with SW-620 colon it was 98.3%; in the test on MCF7 breast, 50.4%. For the same molecule, the growth was 82.2% with HCT-116 colon, 108% with HCC-2998 colon and 88.1% with KM12 colon.
As to `O=c1c2cc(F)ccc2oc2c(NCCNCCO)nc3ccccc3c12`, the growth in the test on SR leukemia was -28.7% (active); in the test with RPMI-8226 leukemia, 32.1%; in the test with OVCAR-8 ovarian, 34.1%; in the test on OVCAR-5 ovarian, 60.6%; in the test on OVCAR-4 ovarian, 37.3%; with IGROV1 ovarian, 37%. Further, the growth in the test on OVCAR-3 ovarian is 55%; in the test with HS 578T breast it was 67.1%; with NCI/ADR-RES ovarian, 48.9%; with T-47D breast, 84.8%; in the test on BT-549 breast, 79.8%; with MDA-MB-435 melanoma it was 48.5%. Moreover, the growth is 21.4% in the test with SW-620 colon, 31.4% in the test on MCF7 breast, 56.5% in the test on HCC-2998 colon and 31.8% in the test with KM12 colon.
`COc1ccc(S(=O)(=O)c2ccc(C(N)=O)cc2)cc1NC(=O)c1[nH]c(C)c2c1CCCCC2=O`: the growth was 50% in the test with SR leukemia; 46.9% in the test with RPMI-8226 leukemia; 74.5% in the test on OVCAR-8 ovarian; 68.7% with OVCAR-5 ovarian; 51.1% in the test on OVCAR-4 ovarian; 64.9% with IGROV1 ovarian. Also, the growth with OVCAR-3 ovarian was 48%; in the test on HS 578T breast it was -2.07% (active); in the test on NCI/ADR-RES ovarian it was 105%; in the test on T-47D breast, 34.4%; in the test with BT-549 breast it was 58.6%; in the test on MDA-MB-435 melanoma, 28.6%. Also, the growth in the test on SW-620 colon was 68.4%; in the test with MCF7 breast, 23.1%; with HCT-116 colon, 60%; with HCC-2998 colon, 66%; in the test with KM12 colon it was 65.4%.
